Counter-ions that a name gives are not always drawn.
What follows are compounds tested on MDA-MB-231 (assay: relative cell viability, compound + erastin, vs DMSO (fraction of DMSO control); higher = less growth inhibition). Settings: 72 h.
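Further: viability read by CCK-8 kit in 96-well plates, part of a combination screen pairing lipid-metabolism-targeting compounds with erastin.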

Compound | relative cell viability
O=C(Nc1ccncc1)c1cc([N+](=O)[O-])ccc1Cl + CCOc1ccccc1-n1c(C(C)N2CCN(C(=O)COc3ccc(Cl)cc3)CC2)nc2ccccc2c1=O [erastin] | 0.726
c1cc(-c2cnn3cc(-c4ccc(OCCN5CCCCC5)cc4)cnc23)ccn1 [Dorsomorphin] + CCOc1ccccc1-n1c(C(C)N2CCN(C(=O)COc3ccc(Cl)cc3)CC2)nc2ccccc2c1=O [erastin] | 0.405
O=C(CCCCCCCC(=O)NCCO)NCCO [Adelmidrol] + CCOc1ccccc1-n1c(C(C)N2CCN(C(=O)COc3ccc(Cl)cc3)CC2)nc2ccccc2c1=O [erastin] | 0.73
CCCCCCS(=O)(=O)NC(=O)c1ccc(CSCc2ccc(-c3ccccc3)cc2)cc1 + CCOc1ccccc1-n1c(C(C)N2CCN(C(=O)COc3ccc(Cl)cc3)CC2)nc2ccccc2c1=O [erastin] | 0.733
COc1cc([C@@H]2Oc3c(O)cc([C@H]4Oc5cc(O)cc(O)c5C(=O)[C@@H]4O)cc3[C@H]2CO)ccc1O [Silychristin] + CCOc1ccccc1-n1c(C(C)N2CCN(C(=O)COc3ccc(Cl)cc3)CC2)nc2ccccc2c1=O [erastin] | 0.685
CN(C)C(=N)NC(=N)N [Metformin] + CCOc1ccccc1-n1c(C(C)N2CCN(C(=O)COc3ccc(Cl)cc3)CC2)nc2ccccc2c1=O [erastin] | 0.546
C[C@H]1N=C(N(C)C)N=C(N)N1 [Imeglimin hydrochloride] + CCOc1ccccc1-n1c(C(C)N2CCN(C(=O)COc3ccc(Cl)cc3)CC2)nc2ccccc2c1=O [erastin] | 0.695
O=S(=O)(Nc1ccc(C(O)(C(F)(F)F)C(F)(F)F)cc1)c1cccs1 + CCOc1ccccc1-n1c(C(C)N2CCN(C(=O)COc3ccc(Cl)cc3)CC2)nc2ccccc2c1=O [erastin] | 0.568
O=C(Nc1cnccc1Cl)N1CCN(Cc2ccc3c(c2)OC(F)(F)O3)CC1 + CCOc1ccccc1-n1c(C(C)N2CCN(C(=O)COc3ccc(Cl)cc3)CC2)nc2ccccc2c1=O [erastin] | 0.646
C[C@H](CCOc1cccc(CC(=O)O)c1)N(Cc1cccc(C(F)(F)F)c1Cl)CC(c1ccccc1)c1ccccc1 + CCOc1ccccc1-n1c(C(C)N2CCN(C(=O)COc3ccc(Cl)cc3)CC2)nc2ccccc2c1=O [erastin] | 0.384
CC(C)c1onc(-c2c(Cl)cccc2Cl)c1COc1ccc(/C=C/c2cccc(C(=O)O)c2)c(Cl)c1 + CCOc1ccccc1-n1c(C(C)N2CCN(C(=O)COc3ccc(Cl)cc3)CC2)nc2ccccc2c1=O [erastin] | 0.762
O=c1c(O[C@@H]2O[C@H](CO)[C@@H](O)[C@H](O)[C@H]2O)c(-c2ccc(O)cc2)oc2cc(O)cc(O)c12 [Astragalin] + CCOc1ccccc1-n1c(C(C)N2CCN(C(=O)COc3ccc(Cl)cc3)CC2)nc2ccccc2c1=O [erastin] | 0.749
C[C@@]12C[C@@H](c3ccoc3)OC(=O)[C@@H]1CC[C@]1(C)[C@H]2[C@@H]2C=C[C@@]1(O)C(=O)O2 [Columbin] + CCOc1ccccc1-n1c(C(C)N2CCN(C(=O)COc3ccc(Cl)cc3)CC2)nc2ccccc2c1=O [erastin] | 0.688
O=c1cc(-c2ccc(O)c(-c3c(O)cc(O)c4c(=O)cc(-c5ccc(O)cc5)oc34)c2)oc2cc(O)cc(O)c12 [Amentoflavone] + CCOc1ccccc1-n1c(C(C)N2CCN(C(=O)COc3ccc(Cl)cc3)CC2)nc2ccccc2c1=O [erastin] | 0.715
Cc1cc(=O)oc2c(O)c(O)ccc12 [7,8-Dihydroxy-4-methylcoumarin] + CCOc1ccccc1-n1c(C(C)N2CCN(C(=O)COc3ccc(Cl)cc3)CC2)nc2ccccc2c1=O [erastin] | 0.881
O=C1c2cc(CO)cc(O)c2C(=O)c2c(O[C@@H]3O[C@H](CO)[C@@H](O)[C@H](O)[C@H]3O)cccc21 [Aloe-emodin-8-O-beta-D-glucopyranoside] + CCOc1ccccc1-n1c(C(C)N2CCN(C(=O)COc3ccc(Cl)cc3)CC2)nc2ccccc2c1=O [erastin] | 0.704
CC(=O)N1CCN(c2ccc(OCC3COC(Cn4ccnc4)(c4ccc(Cl)cc4Cl)O3)cc2)CC1 (centres undefined) [Ketoconazole] + CCOc1ccccc1-n1c(C(C)N2CCN(C(=O)COc3ccc(Cl)cc3)CC2)nc2ccccc2c1=O [erastin] | 0.602
COc1ccc(-c2cc(=O)c3c(O)c(OC)c(O)cc3o2)cc1OC [Eupatilin] + CCOc1ccccc1-n1c(C(C)N2CCN(C(=O)COc3ccc(Cl)cc3)CC2)nc2ccccc2c1=O [erastin] | 0.617
O=C(O)CCn1c2c(c3ccccc31)C[C@H](NS(=O)(=O)c1ccc(F)cc1)CC2 [Ramatroban] + CCOc1ccccc1-n1c(C(C)N2CCN(C(=O)COc3ccc(Cl)cc3)CC2)nc2ccccc2c1=O [erastin] | 0.806
COc1ccc(C2(CNC(=O)c3ccc(NC(=O)c4ccco4)cc3)CCOCC2)cc1 + CCOc1ccccc1-n1c(C(C)N2CCN(C(=O)COc3ccc(Cl)cc3)CC2)nc2ccccc2c1=O [erastin] | 0.728
COP(=O)(OC)OC(c1ccc(Cl)cc1)P(=O)(OC)OC (centres undefined) [Mifobate] + CCOc1ccccc1-n1c(C(C)N2CCN(C(=O)COc3ccc(Cl)cc3)CC2)nc2ccccc2c1=O [erastin] | 1.06
O=C(Nc1ccc(C(O)(C(F)(F)F)C(F)(F)F)cc1)c1ccc(C(F)(F)F)cc1 + CCOc1ccccc1-n1c(C(C)N2CCN(C(=O)COc3ccc(Cl)cc3)CC2)nc2ccccc2c1=O [erastin] | 0.693
O=C(NCCN1CCC2(CC1)C(=O)NCN2c1ccccc1)c1ccc2ccccc2c1 + CCOc1ccccc1-n1c(C(C)N2CCN(C(=O)COc3ccc(Cl)cc3)CC2)nc2ccccc2c1=O [erastin] | 0.589
CC1(N)CCN(c2cnc(-c3cccc(Cl)c3Cl)c(N)n2)CC1 [SHP099 hydrochloride] + CCOc1ccccc1-n1c(C(C)N2CCN(C(=O)COc3ccc(Cl)cc3)CC2)nc2ccccc2c1=O [erastin] | 0.647

Reference: the supplement of paper PMC9492666
